Compound activity: PubChem BioAssay, National Center for Advancing Translational Sciences (NCATS)
A selection: hits, their analogues and other compounds. The true share with any hit is near 8.2%.
SW480 rereplic – A quantitative high throughput screen for small molecules that induce DNA re-replication in SW480 colon adenocarcinoma cells. 1.8% of 340,000 active. SW480 DNA re-replication, Hoechst DNA content imaging, 48 h. Potency, µM (highest dose often 46.1 µM), hits mostly activators; note: nearly all actives have a fitted effect of over 55% in size
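SW480 cells exposed to compounds for 48 hr at 37 C, 5% CO2, then Hoechst-stained 40 min. Nuclear DNA content imaged by fluorescence scanning (405 nm excitation, 500-530 nm emission); re-replication scored as increased high-intensity nuclei.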
KB-V1 cytotox – qHTS assay for MDR1-selective chemotherapeutics: Primary screen using the drug-selected MDR subline cells KB-V1; KB-V1 MDR cells viability, CellTiter-Glo, 72 h; Potency, µM (top dose mostly 46.1 µM), most hits filed as cytotoxic; 3.4% of 400,000 active; note: nearly all actives have a fitted effect of over 60% in size
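KB-V1 MDR subline cells in DMEM (phenol-red free, 10% FBS) exposed to compounds in qHTS concentration series for 72 h at 37 degrees C. Viability read by CellTiter-Glo luminescence; concentration-effect curves fitted after normalization and correction.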
ELG1 repair inh – qHTS screen for small molecules that inhibit ELG1-dependent DNA repair in human embryonic kidney (HEK293T) cells expressing luciferase-tagged ELG1 | HEK293T ELG1-luciferase reporter, luminescence, 16 h; DNA damage induced by 5-fluorouridine | 2.3% of 330,000 active | Potency, µM (titrated, usually from 46.1 µM), most hits filed as inhibitors | AID 504467, 2011; note: nearly all actives have a fitted effect of over 55% in size
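In this reporter screen, reduction of luminescence relative to DMSO vehicle indicated activity. Compounds and 5-fluorouridine were added together to 2,000 cells per well, incubated for 16 hr at 37 °C, then developed with ONE-Glo.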
KB-3-1 cytotox – qHTS assay for MDR1-selective chemotherapeutics: Primary screen using the parental adenocarcinoma cell KB-3-1. KB-3-1 viability, CellTiter-Glo ATP luminescence, 72 h. Potency, µM (titrated, usually from 46.1 µM), actives largely listed as cytotoxic. 1.4% of 400,000 active. AID 1347075, 2019; note: nearly all actives have a fitted effect of over 60% in size
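Parental KB-3-1 viability, qHTS format: 72 h compound exposure, 37 °C; CellTiter-Glo; media-only wells and DMSO plates as controls; concentration-effect fits on corrected data.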
MCF10A rerep – A quantitative high throughput screen for small molecules that induce DNA re-replication in MCF 10a normal breast cells; MCF 10A DNA re-replication, Hoechst nuclear intensity, 48 h; Potency, µM (series often up to 46.1 µM), most hits filed as activators; 2.9% of 350,000 active; AID 624296, 2012; note: nearly all actives have a fitted effect of over 50% in size
Numbers stand for hits; n = inactive; u = inconclusive; x = not tested or not shown; ! = not active in a repeat; [ ] = another dose, or the depositor's remark. Calls come from the whole dose curve; as a rule, active = well fitted curve in the direction sought with a large enough effect; inconclusive = small, poorly fitted or top-dose-only effect, or another doubt; inactive = no such curve, though single readings can be large; an effect the other way counts as inactive or inconclusive.

SMILES	SW480 rereplic	KB-V1 cytotox	ELG1 repair inh	KB-3-1 cytotox	MCF10A rerep
CCOC(=O)N1CCN(CC(=O)Nc2c(C(=O)OC)[nH]c3ccc(Cl)cc23)CC1	n	2.31µM	u	16.4µM	n
CCCNC(=S)Nc1ccc(Br)cc1	n	n	u	n	n
CN1CCN(C(=O)c2ccc(CSc3ccc(Cl)cc3)cc2)CC1	n	7.3µM	n	u	n
Cc1cc(C)c(OCC(=O)Nc2ccccc2N2CCOCC2)c(C)c1	u	n	0.82µM	21µM	u
Cc1ccc(S(=O)(=O)N2[C@@H](c3ccc(Cl)cc3)C(C(=O)OC(C)(C)C)=CC[C@H]2c2ccc(Cl)c(Cl)c2)cc1	x	n	x	n	x
Nc1[nH]c(C(=O)c2ccccc2)c(-c2ccc([N+](=O)[O-])cc2)c1C(=O)NCCc1c[nH]c2ccccc12	x	23µM	x	u	x
CCCn1c(CCc2ccccc2)n[nH]c1=S	n	n	n	n	n
O=C(c1cccc(Cl)c1)c1nn(-c2ccccc2)c(=O)cc1C(F)(F)F	n	23µM	u	u	n
COc1cccc(NC(=O)Cn2c(=O)n(-c3ccccc3)c(=O)c3oc4ccccc4c32)c1	n	20.6µM	n	u	n
COc1cccc(/C=N/NC(=O)c2c(C)nc3ccc(Br)cn23)c1O	0.651µM	n	2.06µM	u	n
O=C(O)c1ccc(Nc2nc3ccccc3nc2NS(=O)(=O)c2ccc(F)cc2)cc1	n	n	n	n	23.1µM
CCOC(=O)C1=CCC(c2cccs2)N(S(=O)(=O)c2ccc(C)cc2)C1 (stereo unspecified)	x	n	x	n	x
CCOc1ccc2nc(NCCO)[nH]c2c1	n	n	n	n	n
Cc1c(Cc2ccccc2)[n+](=O)c2ccccc2n1[O-]	x	n	x	n	x
Cn1ccsc1=NC(=O)c1ccc(Cl)c([N+](=O)[O-])c1	n	n	u	n	n
Cc1cccc(C)c1Cn1c(C)c(C(=O)NCc2ccc([N+](=O)[O-])cc2)sc1=O	x	2.59µM	x	u	x
COCCCNCC(=O)Nc1ccc(OC(F)(F)F)cc1	u	n	n	n	u
COc1ccc(CN2CCN(c3ccccc3OC)CC2)cc1OC	n	u	n	n	2.1µM
Cc1cccc2c(N=NC(=O)C(C)n3cnc4ccccc4c3=O)c(O)[nH]c12 (stereo unspecified)	n	n	x	n	n
CCCNS(=O)(=O)c1cc(-c2nn3c(C)nnc3c3ccccc23)ccc1C	x	n	x	n	x
c1ccc(Cn2nnc3c(Nc4ccc5c(c4)OCO5)nc(C4CC4)nc32)cc1	n	n	n	n	10.3µM
O=C(Nc1cccnc1Cl)c1cc2c(s1)-c1ccccc1OC2	n	n	n	n	18.4µM
O=C(/C=C/[C@H]1O[C@@H](n2cnc3c(NC(=O)c4ccccc4)ncnc32)[C@H](O)[C@@H]1O)N[C@@H](CO)Cc1c[nH]c2ccccc12	x	n	x	n	x
CC1=CC(C)(C)N2C(=O)C3(C(C#N)=C(N)Oc4cc(C)oc(=O)c43)c3cc(C)cc1c32 (stereo unspecified)	n	n	x	u	n
Cn1cc(/C=N/n2cnc3sc4c(c3c2=O)CCCC4)c2ccccc21	18.4µM	20.6µM	n	u	u
SMILES	SW480 rereplic	KB-V1 cytotox	ELG1 repair inh	KB-3-1 cytotox	MCF10A rerep
Cc1cc(S(=O)(=O)NCC(C)C)ccc1OCC(=O)NCC1CCCO1 (stereo unspecified)	u	20.6µM	n	n	n
Cc1ccc2c(c1)C(c1ccccc1)N(C(=O)c1ccccc1)CC(=O)N2 (stereo unspecified)	n	n	n	n	u
O=C1C(C2=C(O)c3ccccc3C2=O)=Nc2ccccc21	u	7.3µM	n	u	23µM
Cc1ccc(CSCCNC(=O)CN(c2cccc(C)c2C)S(=O)(=O)c2ccccc2)cc1	x	u	x	n	x
COc1cc(C(=O)Nc2ccc3c(c2)nc(C)n3C)cc(OC)c1OC	15µM	n	u	4.1µM	n
COc1ccc(CCNC(=O)CSc2nnc(-c3cccc(C)c3)o2)cc1OC	n	u	u	n	n
CCOC(=O)c1c2c(n(Cc3ccccc3)c1C)C(=O)C(=O)c1ccccc1-2	4.11µM	3.26µM	x	2.91µM	3.26µM
CCCc1ccc(C2C3=C(CC(C)(C)CC3=O)NC3=C2C(=O)c2ccccc23)cc1 (stereo unspecified)	n	21µM	n	u	n
COc1cc(C(=O)N2c3ccccc3CC2C)cc(OC)c1OC (stereo unspecified)	n	18.4µM	n	u	n
CC1CCCCC1NC(=O)COC(=O)c1ccc2c(c1)OCCO2 (stereo unspecified)	n	u	n	n	n
O=C(CN1C(=O)NC2(CCCCC2)C1=O)Oc1ccc2ccc(=O)oc2c1	10µM	n	u	n	u
CC(OC(=O)c1cc(S(=O)(=O)N2CCOCC2)ccc1F)C(=O)NC1CCCCC1C (stereo unspecified)	n	n	n	n	n
CCOc1ccc(C(=O)NCCS(=O)(=O)N2CCN(c3cccc(Cl)c3)CC2)cc1	x	n	x	n	x
COc1cc(N=Nc2ccccc2C(=O)O)ccc1O	n	n	u	n	18.4µM
CCc1ccc(NS(=O)(=O)c2ccc(C(=O)N(C)C)s2)cc1	x	n	x	n	x
C[C@H](CO)N1C[C@H](C)[C@@H](CN(C)S(=O)(=O)c2ccc(F)cc2)Oc2ccc(NC(=O)Nc3ccc(C(F)(F)F)cc3)cc2C1=O	n	n	20.6µM	u	n
Cc1cccc(C)c1NC(=O)CSc1nnc(Cn2nnc(-c3ccccc3)n2)n1-c1ccccc1	n	8.2µM	u	n	n
CCOC(=O)[C@@H](NC(=O)CC[C@H]1O[C@@H](n2ccc(=O)[nH]c2=O)[C@H](O)[C@@H]1O)C(C)C	x	n	x	n	x
Cn1ccsc1=NC(=O)c1ccc(S(C)(=O)=O)c([N+](=O)[O-])c1	16µM	x	u	x	15µM
CCCn1nc(NC(=O)c2cccs2)c2cc3cccc(C)c3nc21	u	n	u	n	21µM
O=C1/C(=C/c2cccnc2)CCC/C1=C\c1cccnc1	1.3µM	3.3µM	4.1µM	u	1.2µM
COc1ccccc1NC(=O)c1ccc(CN(c2cc(Cl)ccc2C)S(=O)(=O)c2ccccc2)cc1	n	n	n	n	n
COc1ccccc1Cc1c(C2CCCCC2)nc2c3ccccc3ccn12	x	u	x	n	x
Cc1noc2ncnc(Sc3ccc(Br)cc3)c12	n	n	u	u	13µM
CCc1ccc(NC(=O)Cn2nnc(C(=O)NCc3cccs3)c2N)cc1	n	n	n	n	n
SMILES	SW480 rereplic	KB-V1 cytotox	ELG1 repair inh	KB-3-1 cytotox	MCF10A rerep
Cc1noc(C)c1COc1cccc(C(=O)OC(C)C(=O)Nc2ccc3c(c2)OCO3)c1 (stereo unspecified)	u	u	u	n	15µM
Cc1cc(S(=O)(=O)N2CCCC2)ccc1OCC(=O)NCc1ccccn1	n	u	n	n	n
CC(C)c1ccc(NC(=S)N(C)CCc2ccccn2)cc1	n	23µM	n	n	n
CCCC1=Nc2cc(C(=O)NCCc3ccc(OCC)cc3)ccc2Sc2ccccc21	x	n	x	u	x
CCc1nnc(NC(=O)c2ccc(S(=O)(=O)N3CCc4ccccc4C3)cc2)s1	n	n	n	n	n
Cc1cc(N2CCCCC2)nc2ccc(NC(=O)c3ccc(Br)o3)cc12	u	u	u	u	8.2µM
N#Cc1c(-c2ccc(Cl)cc2)c(C#N)c(=O)n(N)c1N	n	n	u	n	n
